The list is not random: actives were taken first. Their share in the collection is about 3.2%.
Bst PK mod – Pyruvate Kinase | 1.2% of 51,000 active | Potency, µM | AID 361, 2006 | purified pyruvate kinase, luminescence ATP production; ribose 5-phosphate activator present at AC10; in the data active = potency below about 11 µM; inconclusive = mostly about 12 µM to 25 µM;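 the screen sought inhibitors and activators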
Luciferase inh – qHTS Assay for Inhibitors of Firefly Luciferase | 2.2% of 72,000 active | purified firefly luciferase, luminescence, 8 min | Potency, µM (doses to about 57.1 µM), most hits filed as inhibitors; active = well fitted inhibition curve with a large enough effect; inconclusive = small, poorly fitted or top-dose-only effect; note: nearly all actives have a fitted effect of over 40% in size
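Substrate buffer containing 10 uM ATP (pH 7.2 imidazole, Mg2+, KCl, detergent, BSA) is dispensed, compound pinned in, then luciferase/luciferin detector mix added. After 8 min at ambient temperature, light output is measured.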
GBA mod – Glucocerebrosidase. Lysosomal acid glucosylceramidase (Homo sapiens), P04062. purified enzyme, resorufin glucoside fluorescence (screen aimed at inhibitors), 20 min. Potency, µM. 1.1% of 48,000 active. AID 360, 2006; in the data active = potency below about 15 µM; inconclusive = mostly about 16 µM to 33 µM;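 note: the screen sought inhibitors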
Target sequence (P04062 whole entry, looked up): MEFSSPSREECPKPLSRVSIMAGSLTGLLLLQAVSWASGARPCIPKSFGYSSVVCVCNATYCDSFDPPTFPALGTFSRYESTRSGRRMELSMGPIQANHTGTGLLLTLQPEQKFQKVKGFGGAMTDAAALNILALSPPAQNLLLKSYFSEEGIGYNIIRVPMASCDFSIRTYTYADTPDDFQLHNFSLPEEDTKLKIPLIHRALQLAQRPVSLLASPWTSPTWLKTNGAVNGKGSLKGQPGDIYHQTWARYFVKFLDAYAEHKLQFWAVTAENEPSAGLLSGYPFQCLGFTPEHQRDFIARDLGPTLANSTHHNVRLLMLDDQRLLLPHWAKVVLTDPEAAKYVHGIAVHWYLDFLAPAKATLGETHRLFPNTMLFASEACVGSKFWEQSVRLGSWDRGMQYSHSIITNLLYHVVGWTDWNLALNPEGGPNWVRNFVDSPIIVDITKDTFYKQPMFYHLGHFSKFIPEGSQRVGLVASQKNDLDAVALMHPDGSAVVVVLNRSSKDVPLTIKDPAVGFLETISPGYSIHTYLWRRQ
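Normal human glucocerebrosidase (0.2 nM final) was assayed with resorufin β-D-glucopyranoside (30 uM final) in 50mM citric acid/KH2PO4, 10mM sodium taurocholate, 0.01% tween-20, pH 5.9. Compounds were titrated; fluorescence (Ex 548, Em 600) read after 20 min at RT.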
A number is an active result; - = inactive; ? = inconclusive; . = not tested or not shown; [ ] = another dose, or the depositor's remark.

SMILES	Bst PK mod	Luciferase inh	GBA mod
COc1ccc2nc3oc(C(=O)N4CCCCC4)cc3cc2c1	?	12.6µM	-
O=[N+]([O-])c1ccc(S(=O)(=O)Cc2ccccc2)c([N+](=O)[O-])c1	.	-[11.4 µM]	.
O=C(Oc1ccccc1)N1CCC2(CC1)CN(c1ccccc1)C2	.	-[11.4 µM]	.
O=S(=O)(/N=C(/Nc1cc(N2CCOCC2)ncn1)c1ccc(F)cc1)c1ccccc1	-	-	-
COc1cccc(C(=O)Nc2ccc3nc(N4CCOCC4)cc(C)c3c2)c1	.	-	.
COc1ccc(CNC(=O)CCc2nc(-c3ccccc3F)no2)c(OC)c1	-	-	-
Cc1c(NC(=O)CN2c3cccc4cccc(c34)S2(=O)=O)c(=O)n(-c2ccccc2)n1C	11	-	-
CCCn1cnc2c1c(=O)n(CCCCC(C)=O)c(=O)n2C	.	-	.
Cc1[nH]c2c(C)ccc(C)c2c1CC(=O)O	.	-[11.4 µM]	.
O=C(Nc1sc2c(c1C(=O)O)CCCCC2)c1ccco1	.	20µM	.
COc1ccc(-c2ncc3ccccn23)cc1	.	15.8µM	-
FC(F)(F)c1ccccc1-c1cncnc1Nc1ccccc1	.	-[2.29 µM]	.
CC(C)C(=O)c1c(C(C)C)nn2ccccc12	.	-	.
CC(=O)c1ccc(O)c(CN(C2CCCCC2)C2CCCCC2)c1O	.	-[11.4 µM]	.
Cc1cccc(NC(=O)c2ccc(S(=O)(=O)N(C)C)cc2)n1	-	-	-
COc1ccc2nc(NC(=O)C3CCN(S(=O)(=O)c4cccc5nsnc45)CC3)sc2c1	3	-	-
COc1ccc(NC(=O)N2CCC3(CC2)CCN(C(=O)c2cccn2C)CC3)cc1	.	-[11.4 µM]	.
CSc1cccc(NC(=O)c2ccco2)c1	.	-	.
CC(=O)N1CCC2(CC1)CCN(c1ccccn1)CC2	.	-[11.4 µM]	.
CN1CCN(c2ncc3nc(-c4cn(C)c5ccccc45)c(=O)n(-c4ccccc4)c3n2)CC1	.	-[11.4 µM]	.
O=C1N/C(=C\c2ccccc2)c2ccccc21	5.57	-	-
COc1cccc(-c2nn3c(-c4cccc(C)c4)nnc3s2)c1	.	-	-
Clc1ccc2nc(N3CCCCC3)sc2c1	-	?	-
O=c1ccn([C@H]2O[C@H](CO)[C@@H](O)[C@@H]2O)c(=O)[nH]1	.	-[11.4 µM]	.
O=C(O)CC[C@]1(C(=O)O)CCC(=O)c2ccccc21	.	-[11.4 µM]	.
SMILES	Bst PK mod	Luciferase inh	GBA mod
CC(C)CC(=O)Nc1ccc(-c2cn3ccsc3n2)cc1	2.67	3.16µM	.
COC(=O)c1ccc(CSc2nc3ccccc3o2)cc1	-	16µM	.
COC(=O)c1sccc1NC(=O)c1csc(C)c1	.	-	13
CCn1c(C)nc2cc(C(=O)OC(C(F)(F)C(F)F)C(F)(F)C(F)F)ccc21	.	20µM	?
N#CC1=C(N)NC(SCc2ccccc2)=C(C#N)C12CCCCC2	.	-	.
Cc1nc(N)sc1-c1csc(Nc2ccccn2)n1	.	13µM	.
CS(=O)(=O)N1CCC2(CC1)CN(C(=O)Nc1ccccc1)C2	.	-[11.4 µM]	.
Nc1cccc(-c2nc3ccc(N)cc3s2)c1	0.71	1µM	.
O=C(O)CC/C=C\C[C@@H]1CO[C@H](c2ccccc2Cl)O[C@@H]1c1ccccc1O	.	-	.
CN(CCOc1ccc(C[C@H](Nc2ccccc2C(=O)c2ccccc2)C(=O)O)cc1)c1ccccn1	.	-	.
O=C(Nc1ccc(SC(F)F)cc1)c1ccc2nccnc2c1	.	?	12
CCOC(=O)c1c(NC(=O)c2ccco2)sc2c1CCCCC2	.	-	.
CCNc1ncc2nc(CCc3ccccc3)c(=O)n(CCOC)c2n1	.	-[11.4 µM]	.
Cc1nn(-c2ccccn2)c2c1-c1nc(N)ncc1CC2	?	10µM	-
COCCCn1c2nc3ccccc3nc2c2c(=O)n(Cc3ccccc3Cl)cnc21	-	-	-
Cc1nc2nc(-c3cccs3)cn2nc1C	.	20µM	-
O=c1cc(-c2ccccc2)nc2nc(CCc3ccccc3)[nH]n12	-	-	-
Cc1cc(Cl)nc(NC(=O)CSc2ccc(Cl)cc2)n1	.	-[11.4 µM]	.
COc1ccc(OC)c(Nc2nc(-c3cccs3)cs2)c1	.	-	-
NC(=O)C1CCN(c2nc(-c3ccccc3)nc3c2oc2ccccc23)CC1	-	-	8.3
O=C(Oc1ccccc1OC(=O)N1CCOCC1)N1CCOCC1	-	-	-
COc1ccc(C(=O)Nc2cccc(C)c2)cc1	.	6.31µM	.
COc1ccc(CNC(=O)c2cc(-c3cccc(OC)c3)on2)cc1	.	-	.
Cc1cc(-c2cccs2)n[nH]1	.	-	.
O=[N+]([O-])c1ccc2ncccc2c1CCc1c([N+](=O)[O-])ccc2ncccc12	.	-[11.4 µM]	.
SMILES	Bst PK mod	Luciferase inh	GBA mod
C=CCSC[C@@H]1Nc2cc(Cl)c(S(N)(=O)=O)cc2S(=O)(=O)N1	.	-	.
Cc1ccc(NC2=Nc3ccccc3CS2)cc1	4.1	4µM	-
C[C@@H]1C(=O)N(C)C(=O)c2nc[nH]c21	.	-	.
CN(C)c1ccc(C2=NOC(CN3C(=O)c4ccccc4S3(=O)=O)C2)cc1 (stereo not drawn)	.	15.8µM	-
COC(=O)c1ccc(CSc2nc3c(cnn3-c3ccc(C)c(C)c3)c(=O)[nH]2)o1	-	-	13.9
COc1ccc(CNc2ncnc3ccc(-c4ccccc4CN(C)C)cc23)c(OC)c1	.	-[2.29 µM]	.
COc1cc(NCC[C@@H]2CCCCN2)c2ncccc2c1	.	-[11.4 µM]	.
O=C(O)c1cccc(COc2ccc(CO)cc2Cl)c1	0.95	1µM	-
Clc1ccc(Cn2ncc3c(N4CCCCC4)ncnc32)c(Cl)c1	-	-	11
COc1ccc(C(=O)N2CCC3(CC2)CN(C(=O)Nc2ccccc2)C3)cc1	.	-[11.4 µM]	.
NCC(=O)O	.	-	.
Cc1cccc(NC(=O)C2CCN(S(=O)(=O)c3cccc4nsnc34)CC2)n1	?	-	-
COc1cccc(C(=O)Nc2ccc(S(=O)(=O)NCc3ccco3)cc2)c1	-	-	-
CC(C)(C)C(=O)Nc1ccc(-c2cn3ccsc3n2)cc1	1.57	1µM	-
O=C(O)[C@@H](O)c1ccc(F)cc1	.	-[11.4 µM]	.
COc1ccc(C(C(O)C(=O)c2c[nH]c3ccccc23)N2CCN(c3ccc(OC)cc3)CC2)cc1 (stereo not drawn)	-	-	-
CC1(C)[C@@H]2CC[C@]1(CC(=O)O)[C@H](Cl)C2	.	-[11.4 µM]	.
Cc1cnc(CNc2ncnc3ccc(-c4ccccc4Cl)cc23)cn1	.	-[2.29 µM]	.
Cc1ccccc1-c1nc2cc(N)ccc2o1	?	13µM	-
NNS(=O)(=O)c1cc(C(=O)O)cc(C(=O)O)c1	.	-[11.4 µM]	.
COc1ccc(-c2cc3nc(C)cc(NCCO)n3n2)cc1	?	?	-
c1ccc(Nc2ncncc2-c2ccc3c(c2)OCO3)cc1	.	-[2.29 µM]	.
NC(=O)SCC(=O)Nc1ccc2ncccc2c1	.	-[11.4 µM]	.
CCc1cc2c(nc1CC)CCN(CC/C(C)=N/O[C@@H]1O[C@H](COC(C)=O)[C@H](OC(C)=O)[C@H](OC(C)=O)[C@H]1OC(C)=O)C2	.	-[11.4 µM]	.
c1ccc(-c2cc(-c3nc(-c4cccnc4)no3)c3ccccc3n2)cc1	.	-	.
O=c1cc(CF)[nH]c(=S)[nH]1	.	-[11.4 µM]	.
Clc1ccc(-c2cn3c(n2)CCC3)cc1	?	13µM	.
S=C(c1ccc(-c2ccccc2Cl)o1)N1CCOCC1	.	16µM	.
O=C(NC1=NCCS1)Nc1ccccc1	-	16µM	-
N[C@@]1(C(=O)O)CCC[C@@H]1C(=O)O	.	-[11.4 µM]	.
